The panel holds about 83,000 compounds, 20% with a hit somewhere; the sample as a whole holds those more often.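 Treatment: one concentration, 48 hours, 96-well format. Scoring: percent growth, with anything below 10 considered active.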 Unmarked numbers belong to inactive results. Activity calls are given as the source filed them.

This experiment concerns MDA-MB-435 melanoma. As to the kind of experiment: NCI-60 one-dose screen, 48 h (100 = growth as untreated, 0 = no growth, -100 = all killed). Particulars: 10 µM.
Take `CN1C(=O)N(C)C2SC(N/N=C/C=C/c3ccccc3)=NC21` (centres undefined): the growth was -19.6% (active). As to `Cc1ccc(NC(=O)c2ccc(-n3c(=O)[nH]c4ccccc4c3=O)cc2)cc1`, the growth is 102%.

On to `COc1cccc(/C=N/NC(=O)c2ccc3nc(-c4ccc(Cl)cc4)[nH]c3c2)c1O`, for which the growth was -89.3% (active). With `COc1ccc2[nH]c(=O)c(CSc3nccc(-c4ccc(Cl)cc4)n3)cc2c1`, the growth is 55%. For `COc1ccc2ncc(C#Cc3cncc(C(=O)Nc4ccc(CN5CCN(C)CC5)c(C(F)(F)F)c4)c3)n2n1`, the growth was -89.6% (active).

For `O=C(CS(=O)(=O)c1oc(-c2ccc(Cl)cc2)nc1S(=O)(=O)c1ccccc1)N1CCCC1`, the growth was -41.8% (active). On to `CC1=N/C(=C\c2ccc(N(C)C)cc2)C(=O)N1CCc1ccc(S(N)(=O)=O)cc1`, for which the growth is 110%.

Take `CCN1CCN(c2ccc(NC(=O)Nc3ccc(-c4cc(C(=O)NC(C)C)c5ncccc5n4)cc3)cc2C(F)(F)F)CC1`: the growth is -92.9% (active). On to `O=C(c1ccc(Cl)cc1)C1[C@H](c2ccccc2Br)[C@@H](c2ccccc2)NC12C(=O)Nc1ccccc12` (some centres undefined), for which the growth was -47.3% (active). The result for `CN1CCN(c2ccc(Nc3nc(NCCCNC(=O)C4CCCCC4)c4sccc4n3)cc2)CC1` reads 34%; that for `CC1(c2ccccc2)NC(=O)N(CC(=O)Nc2ccc(C(=O)/C=C/c3ccc(Cl)cc3)cc2)C1=O` (centres undefined), -76.4% (active); that for `CC(C)c1ccc(C(=O)Nc2sc3c(c2C(N)=O)CCC(=O)C3=O)cc1`, 91.4%. Take `O=c1c2ccccc2nc(COc2ccccc2)n1/N=C/c1ccc(N2CCOCC2)cc1`: the growth was 99.3%. The result for `CCN1CCN(Cc2ccc(NC(=O)c3cccc(-n4cc(-c5ccc(NC(C)=O)nc5)nn4)c3)cc2C(F)(F)F)CC1` reads -39.8% (active); that for `CCOC(=O)C1NN(c2ccc(S(N)(=O)=O)cc2)c2nc3nc(-c4cccs4)cc(-c4cccs4)c3c(=O)n21` (centres undefined), 106%; that for `CN1CCN(c2ccc(C(=O)/C=C/c3cc(Br)ccc3F)cc2)CC1`, 1.57% (active). Consider `CN(CCF)c1ccc(/C=C/C(=O)c2ccc(N)cc2O)cc1`, for which the growth was 81.8%. With `CC1(C)CC[C@]2(C(=O)O)CC[C@]3(C)C(=CC[C@@H]4[C@@]5(C)C/C(=C/c6ccncc6)[C@H](O)C(C)(C)[C@@H]5CC[C@]43C)[C@@H]2C1`, the growth is 54.8%.

As for `CN(C)c1cccc2c(S(=O)(=O)Nc3cccc(-c4csc(NC(=O)CCCCCN5CCN(c6cc7c(cc6F)C(=O)N(C6CCC(=O)NC6=O)C7=O)CC5)n4)c3)cccc12` (centres undefined), the growth was 95.2%. In the case of `O=C(CSc1nnc(-c2ccc3nc(-c4ccccc4)[nH]c3c2)o1)Nc1ccc(Br)cc1`, the growth was 63.4%.

On to `CCNCCCn1c2c(c3cc(OC)c(OC)cc3c1=O)C(=O)c1cc3c(nc1-2)OCO3`, for which the growth is -83.1% (active).

With `Cn1c(O)c(N=Nc2nc(-c3cc4ccccc4oc3=O)cs2)c2cc(Br)ccc21`, the growth is 106%.

Regarding `Clc1ccc(/C=N/Nc2ncnc3sc4c(c23)CCN(Cc2ccccc2)C4)cc1`, the growth was -45.3% (active). The result for `Cc1ccc(CSc2nc(-c3ccc(F)cc3)c(C#N)c(=O)[nH]2)cc1` reads 106%; that for `COc1csc(/C=N/NC(=O)c2[nH]c3ccc(Br)cc3c2-c2ccccc2)c1`, -43.6% (active); that for `CCOC(=O)N/C(=C1/OCCN1C)[P+](c1ccccc1)(c1ccccc1)c1ccccc1`, 51.5%. The result for `COc1ccc(/C=C/C(=O)c2ccc(S(=O)(=O)NCCNc3nc(Nc4ccc(F)cc4)nc(N(C)C)n3)cc2)cc1` reads 25.1%; that for `N#Cc1c(NC(=O)c2ccc(C(F)(F)F)c(Cl)c2)sc2c1CCC(=O)C2`, -68.4% (active).

Consider `O/N=C(\CSc1nnc(-c2c[nH]c3ccccc23)n1-c1ccccc1)c1ccc(Cl)cc1`, for which the growth is -99.8% (active). The result for `CN1CCCN(Cc2ccc(C(=O)Nc3cccc(Nc4ccc5c(O)cccc5n4)c3)cc2C(F)(F)F)CC1` reads -96.5% (active); that for `O=c1[nH]c2ccccc2cc1CSc1ccc(Nc2nccc(-c3ccc(C(F)(F)F)cc3)n2)cc1`, 63.3%. For `O=c1cc(-c2ccccc2)oc2cc(OCCCCNCc3ccccc3)cc(O)c12` the value was -31.5% (active); for `COc1ccccc1[C@H]1C(C(=O)c2ccc(Cl)cc2)C2(N[C@@H]1c1ccccc1)C(=O)Nc1ccc(Cl)cc12` (some centres undefined), -44.4% (active); for `N#Cc1c(Cl)nc(SCc2ccc(F)cc2)nc1-c1ccc(F)cc1`, 99.1%.
